This passage reports binding signal results from PMC8384837, “Expanding the binding specificity for RNA recognition by a PUF domain”.

What all share (assay): yeast three-hybrid, YBZ-1, SC-Leu-His + 0.5 mM 3-AT, 4 days
Details in all cases: tags: N-Gal4 AD-HA kept; label: inside an RPR1-promoter hybrid RNA with tandem MS2 sites; ssRNA

Test [1] addresses PUM1 PUF domain R5-QLV (Homo sapiens, UniProt Q14671 828-1176, C1007Q;R1008L;Q1011V). The gist of the method:
(§1)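 The interaction score is the log change in variant frequency from input to selection. Scores were computed in log2 with a pseudocount of 1 for absent variants, using Illumina sequencing of PCR-amplified repeat regions. The input came from four days on SC-Leu and the selection from four days on SC-Leu-His + 0.5 mM 3-AT. The cells were strain YBZ-1 (LexA–MS2 coat fusion, HIS3 reporter) co-expressing Pumilio-1 PUF domain libraries and matching RNA elements from a centromeric plasmid.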

Test [2] deals with PUM1 PUF domain R5-RRQ (Homo sapiens, UniProt Q14671 828-1176, C1007R). In a few lines: as §1
For test [3], the target named is PUM1 PUF domain R3-MRR (Homo sapiens, UniProt Q14671 828-1176, C935M;Q939R). In a few lines:
as §1

For test [4], the target named is PUM1 PUF domain R2-LWG (Homo sapiens, UniProt Q14671 828-1176, N899L;Y900W;Q903G). In a few lines:
as §1

In test [5] the target is PUM1 PUF domain R7-ECA (Homo sapiens, UniProt Q14671 828-1176, S1079E;N1080C;E1083A). In a few lines:
as §1

In test [6] the target is PUM1 PUF domain R7-RFW (Homo sapiens, UniProt Q14671 828-1176, S1079R;N1080F;E1083W). The gist of the method: as §1
In test [7] the target is PUM1 PUF domain R7-RGR (Homo sapiens, UniProt Q14671 828-1176, S1079R;N1080G;E1083R). The gist of the method: as §1
Test [8] addresses PUM1 PUF domain R4-WGK (Homo sapiens, UniProt Q14671 828-1176, N971W;H972G;Q975K). In a few lines:
as §1

For test [9], the target named is PUM1 PUF domain R2-VWP (Homo sapiens, UniProt Q14671 828-1176, N899V;Y900W;Q903P). The gist of the method:
as §1

The target of test [10] is PUM1 PUF domain R3-ARV (Homo sapiens, UniProt Q14671 828-1176, C935A;Q939V). In a few lines: as §1
The target in test [11] is PUM1 PUF domain R3-VYG (Homo sapiens, UniProt Q14671 828-1176, C935V;R936Y;Q939G). In a few lines: as §1
In test [12] the target is PUM1 PUF domain R5-RQR (Homo sapiens, UniProt Q14671 828-1176, C1007R;R1008Q;Q1011R). In a few lines:
as §1

In test [13] the target is PUM1 PUF domain R1-RVE (Homo sapiens, UniProt Q14671 828-1176, S863R;R864V;Q867E). In a few lines: as §1
Test [14] addresses PUM1 PUF domain R1-NVR (Homo sapiens, UniProt Q14671 828-1176, S863N;R864V;Q867R). The gist of the method:
as §1

Test [15] addresses PUM1 PUF domain R5-RKM (Homo sapiens, UniProt Q14671 828-1176, C1007R;R1008K;Q1011M). In a few lines:
as §1

In test [16] the target is PUM1 PUF domain R4-YRM (Homo sapiens, UniProt Q14671 828-1176, N971Y;H972R;Q975M). The gist of the method: as §1
Test [17] addresses PUM1 PUF domain R8-FWR (Homo sapiens, UniProt Q14671 828-1176, N1122F;Y1123W;Q1126R). In a few lines: as §1
Test [18] deals with PUM1 PUF domain R5-RFF (Homo sapiens, UniProt Q14671 828-1176, C1007R;R1008F;Q1011F). In a few lines: as §1
The target in test [19] is T1, PUM1 PUF domain R6-TWR (Homo sapiens, UniProt Q14671 828-1176, N1043T;Y1044W;Q1047R).
T1 sequence: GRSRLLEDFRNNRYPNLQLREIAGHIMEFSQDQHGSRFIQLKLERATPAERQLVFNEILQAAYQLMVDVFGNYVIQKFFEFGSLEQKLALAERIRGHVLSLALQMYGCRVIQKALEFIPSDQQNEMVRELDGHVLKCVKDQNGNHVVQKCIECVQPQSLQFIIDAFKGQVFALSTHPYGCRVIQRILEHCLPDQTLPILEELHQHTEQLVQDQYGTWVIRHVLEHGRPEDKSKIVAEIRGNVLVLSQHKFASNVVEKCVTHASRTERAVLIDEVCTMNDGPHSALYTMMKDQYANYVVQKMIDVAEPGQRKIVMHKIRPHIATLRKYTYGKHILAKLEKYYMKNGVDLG
In a few lines: as §1

The target in test [20] is PUM1 PUF domain R5-AYM (Homo sapiens, UniProt Q14671 828-1176, C1007A;R1008Y;Q1011M). In a few lines:
as §1

Chain of PUM1 PUF domain R5-RQR (Q14671 828-1176 C1007R/R1008Q/Q1011R): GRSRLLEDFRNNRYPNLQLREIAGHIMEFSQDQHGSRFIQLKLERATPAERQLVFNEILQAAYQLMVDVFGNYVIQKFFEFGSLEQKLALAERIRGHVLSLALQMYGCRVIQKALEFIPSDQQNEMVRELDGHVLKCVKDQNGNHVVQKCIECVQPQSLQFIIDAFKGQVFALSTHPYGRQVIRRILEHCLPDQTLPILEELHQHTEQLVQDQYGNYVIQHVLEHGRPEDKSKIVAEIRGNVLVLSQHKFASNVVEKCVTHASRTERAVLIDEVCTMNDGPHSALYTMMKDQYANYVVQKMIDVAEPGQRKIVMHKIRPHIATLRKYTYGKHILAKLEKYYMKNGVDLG
Chain of PUM1 PUF domain R1-RVE (Q14671 828-1176 S863R/R864V/Q867E): as the sequence (Q14671 828-1176 C1007R/R1008Q/Q1011R) above, with S36R, R37V, Q40E, R180C, Q181R, R184Q counted along it
Chain of PUM1 PUF domain R8-FWR (Q14671 828-1176 N1122F/Y1123W/Q1126R): as the sequence (Q14671 828-1176 C1007R/R1008Q/Q1011R) above, with R180C, Q181R, R184Q, N295F, Y296W, Q299R counted along it
Chain of PUM1 PUF domain R3-ARV (Q14671 828-1176 C935A/Q939V): as the sequence (Q14671 828-1176 C1007R/R1008Q/Q1011R) above, with C108A, Q112V, R180C, Q181R, R184Q counted along it
Chain of PUM1 PUF domain R1-NVR (Q14671 828-1176 S863N/R864V/Q867R): as the sequence (Q14671 828-1176 C1007R/R1008Q/Q1011R) above, with S36N, R37V, Q40R, R180C, Q181R, R184Q counted along it
Chain of PUM1 PUF domain R7-ECA (Q14671 828-1176 S1079E/N1080C/E1083A): as the sequence (Q14671 828-1176 C1007R/R1008Q/Q1011R) above, with R180C, Q181R, R184Q, S252E, N253C, E256A counted along it
Chain of PUM1 PUF domain R5-AYM (Q14671 828-1176 C1007A/R1008Y/Q1011M): as the sequence (Q14671 828-1176 C1007R/R1008Q/Q1011R) above, with R180A, Q181Y, R184M counted along it
Chain of PUM1 PUF domain R2-VWP (Q14671 828-1176 N899V/Y900W/Q903P): as the sequence (Q14671 828-1176 C1007R/R1008Q/Q1011R) above, with N72V, Y73W, Q76P, R180C, Q181R, R184Q counted along it
Chain of PUM1 PUF domain R4-YRM (Q14671 828-1176 N971Y/H972R/Q975M): as the sequence (Q14671 828-1176 C1007R/R1008Q/Q1011R) above, with N144Y, H145R, Q148M, R180C, Q181R, R184Q counted along it
Chain of PUM1 PUF domain R5-RKM (Q14671 828-1176 C1007R/R1008K/Q1011M): as the sequence (Q14671 828-1176 C1007R/R1008Q/Q1011R) above, with Q181K, R184M counted along it

Regarding “GGCUAGAACUAGUGGAUCCCCCGGCGCCCGGCGGCUCGAGCCCGGGUAAGUGUGAAUAGUCUGCAUGCCGCCGGGCGCCAUGCCUGCAGGUCGACUCUAGAAAACAUG”, the binding signal in test [1] is 2.52 log2 enrichment (interaction score); in [2] it was 1.79 log2 enrichment (interaction score).
With “GGCUAGAACUAGUGGAUCCCCCGGCGCCCGGCGGCUCGAGCCCGGGUAAGUGUAACUAGUCUGCAUGCCGCCGGGCGCCAUGCCUGCAGGUCGACUCUAGAAAACAUG”, the binding signal in [3] was 0.49 log2 enrichment (interaction score).
On to “GGCUAGAACUAGUGGAUCCCCCGGCGCCCGGCGGCUCGAGCCCGGGUAAGUGUAAAGAGUCUGCAUGCCGCCGGGCGCCAUGCCUGCAGGUCGACUCUAGAAAACAUG”, for which the binding signal in test [4] is 3.16 log2 enrichment (interaction score).
As for “GGCUAGAACUAGUGGAUCCCCCGGCGCCCGGCGGCUCGAGCCCGGGUAAGUCUAAAUAGUCUGCAUGCCGCCGGGCGCCAUGCCUGCAGGUCGACUCUAGAAAACAUG”, the binding signal in test [5] is 1.26 log2 enrichment (interaction score); in test [6], 5.36 log2 enrichment (interaction score); in [7], 5.01 log2 enrichment (interaction score).
Turning to “GGCUAGAACUAGUGGAUCCCCCGGCGCCCGGCGGCUCGAGCCCGGGUAAGUGUACAUAGUCUGCAUGCCGCCGGGCGCCAUGCCUGCAGGUCGACUCUAGAAAACAUG”, the binding signal in test [8] was 3.57 log2 enrichment (interaction score).
With “GGCUAGAACUAGUGGAUCCCCCGGCGCCCGGCGGCUCGAGCCCGGGUAAGUGUAAAAAGUCUGCAUGCCGCCGGGCGCCAUGCCUGCAGGUCGACUCUAGAAAACAUG”, the results for the binding signal in test [9] and in [4] were 4.15 log2 enrichment (interaction score) and 8 log2 enrichment (interaction score), respectively.
In the case of “GGCUAGAACUAGUGGAUCCCCCGGCGCCCGGCGGCUCGAGCCCGGGUAAGUGUAAUUAGUCUGCAUGCCGCCGGGCGCCAUGCCUGCAGGUCGACUCUAGAAAACAUG”, the binding signal in [10] was 1.96 log2 enrichment (interaction score); in test [11], 2.46 log2 enrichment (interaction score); in [3], 3.08 log2 enrichment (interaction score).
Take “GGCUAGAACUAGUGGAUCCCCCGGCGCCCGGCGGCUCGAGCCCGGGUAAGUGUUAAUAGUCUGCAUGCCGCCGGGCGCCAUGCCUGCAGGUCGACUCUAGAAAACAUG”: the binding signal in test [12] is 4.81 log2 enrichment (interaction score).
“GGCUAGAACUAGUGGAUCCCCCGGCGCCCGGCGGCUCGAGCCCGGGUAAGUAUAAAUAGUCUGCAUGCCGCCGGGCGCCAUGCCUGCAGGUCGACUCUAGAAAACAUG”: the binding signal in test [6] was 2.69 log2 enrichment (interaction score).
Regarding “GGCUAGAACUAGUGGAUCCCCCGGCGCCCGGCGGCUCGAGCCCGGGUAAGUGUAAAUCGUCUGCAUGCCGCCGGGCGCCAUGCCUGCAGGUCGACUCUAGAAAACAUG”, the binding signal in test [13] is 2.37 log2 enrichment (interaction score); in test [14] it was 5.44 log2 enrichment (interaction score).
Consider “GGCUAGAACUAGUGGAUCCCCCGGCGCCCGGCGGCUCGAGCCCGGGUAAGUGUAAAUUGUCUGCAUGCCGCCGGGCGCCAUGCCUGCAGGUCGACUCUAGAAAACAUG”, for which the binding signal in test [13] was 2.57 log2 enrichment (interaction score); in test [14], 3.93 log2 enrichment (interaction score).
As for “GGCUAGAACUAGUGGAUCCCCCGGCGCCCGGCGGCUCGAGCCCGGGUAAGUGUAAAUAGUCUGCAUGCCGCCGGGCGCCAUGCCUGCAGGUCGACUCUAGAAAACAUG”, the binding signal in [12] was 1 log2 enrichment (interaction score); in test [15], 2.32 log2 enrichment (interaction score); in test [16] it was 2.31 log2 enrichment (interaction score); in test [17], 3.71 log2 enrichment (interaction score); in test [10] it was 3.82 log2 enrichment (interaction score); in [18], 1.95 log2 enrichment (interaction score). Further, the binding signal in test [8] is 1.16 log2 enrichment (interaction score); in [4], 1.91 log2 enrichment (interaction score); in [11] it was 3.51 log2 enrichment (interaction score); in [2], 3.35 log2 enrichment (interaction score); in [19], 7.84 log2 enrichment (interaction score); in test [3] it was 0.71 log2 enrichment (interaction score).
As to “GGCUAGAACUAGUGGAUCCCCCGGCGCCCGGCGGCUCGAGCCCGGGUAAGUGUCAAUAGUCUGCAUGCCGCCGGGCGCCAUGCCUGCAGGUCGACUCUAGAAAACAUG”, the binding signal was 4.51 log2 enrichment (interaction score) in test [12], 2.95 log2 enrichment (interaction score) in test [20], 2.99 log2 enrichment (interaction score) in test [18] and 4.75 log2 enrichment (interaction score) in test [2].
Turning to “GGCUAGAACUAGUGGAUCCCCCGGCGCCCGGCGGCUCGAGCCCGGGUAAGUUUAAAUAGUCUGCAUGCCGCCGGGCGCCAUGCCUGCAGGUCGACUCUAGAAAACAUG”, the binding signal is 3.96 log2 enrichment (interaction score) in [5] and 6.1 log2 enrichment (interaction score) in test [7].
As for “GGCUAGAACUAGUGGAUCCCCCGGCGCCCGGCGGCUCGAGCCCGGGUAAGUGUAUAUAGUCUGCAUGCCGCCGGGCGCCAUGCCUGCAGGUCGACUCUAGAAAACAUG”, in test [8], the binding signal was 3.03 log2 enrichment (interaction score).
Turning to “GGCUAGAACUAGUGGAUCCCCCGGCGCCCGGCGGCUCGAGCCCGGGUAAGUGUAAAUGGUCUGCAUGCCGCCGGGCGCCAUGCCUGCAGGUCGACUCUAGAAAACAUG”, the binding signal in test [13] was 1.35 log2 enrichment (interaction score).
Take “GGCUAGAACUAGUGGAUCCCCCGGCGCCCGGCGGCUCGAGCCCGGGUAAGCGUAAAUAGUCUGCAUGCCGCCGGGCGCCAUGCCUGCAGGUCGACUCUAGAAAACAUG”: in [17], the binding signal was 3.91 log2 enrichment (interaction score).
Take “GGCUAGAACUAGUGGAUCCCCCGGCGCCCGGCGGCUCGAGCCCGGGUAAGUGCAAAUAGUCUGCAUGCCGCCGGGCGCCAUGCCUGCAGGUCGACUCUAGAAAACAUG”: in test [19], the binding signal is 5.67 log2 enrichment (interaction score).
As for “GGCUAGAACUAGUGGAUCCCCCGGCGCCCGGCGGCUCGAGCCCGGGUAAGUGUAAGUAGUCUGCAUGCCGCCGGGCGCCAUGCCUGCAGGUCGACUCUAGAAAACAUG”, the results for the binding signal in test [11] and in [3] were 1.12 log2 enrichment (interaction score) and 4.82 log2 enrichment (interaction score), respectively.
